Assay outcomes deposited in PubChem BioAssay by Sanford-Burnham Center for Chemical Genomics.
HIF-2a block – HIF-2a inhibition | 786-0 RCC cells HIF-2a reporter, luciferase luminescence, overnight | inhibition, % at 18.8 µM | actives 0.72% (n = 360,000) | AID 624352;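 active means inhibition of the luminescence signal of 40% or more relative to plate controls, in a single-dose primary screen at 18.75 µM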
TWEAK-Fn14 inh – blocks TWEAK-Fn14 interaction in a reporter cell assay. TWEAK-stimulated Fn14 reporter cells, luciferase luminescence, 8 h. inhibition, % at 10 µM. actives 2% (n = 360,000). AID 1159606; in the data active means inhibition above about 50%
Peg3 prom inh – inhibitors of Peg3 promoter; HeLa PEG-Prom luciferase reporter, luminescence, overnight; inhibition, % at 20 µM; actives 1.7% (n = 360,000); AID 588405;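 active means inhibition of at least 50% at 20 µM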
KKLEB cytotox – CF airway cell cytotoxicity counter-screen | KKLEB CF airway cells viability, ATPlite luminescence, overnight; active compounds read low; cells stimulated with P. aeruginosa culture filtrate | activity change (cytotoxicity), % at 5 µM | actives 0.36% (n = 360,000) | AID 602141;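 active means corrected activity change at or below -50% at 5 µM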
TROY NFkB inh – inhibitors of TROY-dependent NF-kB signaling; actives 0.98% (n = 360,000); AID 1347056; inhibition, % at 10 µM; Q293 LMP1-TROYcd NF-kB luciferase reporter, 4 h;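 active means compounds whose plate-normalised and pattern-corrected inhibition of the luciferase reporter signal at the single screening dose is 50% or more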
CF NFkB block – blocks PAF-induced NF-kB reporter in cystic fibrosis cells | KKLEB NF-kB-GFP reporter, GFP fluorescence overnight | inhibition, % at 5 µM | actives 0.86% (n = 360,000);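 active means at least 50% inhibition at 5 µM, scaled per plate between neutral and stimulator controls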;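 further: PAF is a Pseudomonas aeruginosa culture filtrate used as stimulus; plate controls were PAF-stimulated DMSO wells for no effect and unstimulated DMSO wells for full effect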
* hit, by the source's call; nt = not tested or not shown. Hits are enriched below; roughly 3.9% of the tested compounds scored in any of these assays.

SMILES	HIF-2a block	TWEAK-Fn14 inh	Peg3 prom inh	KKLEB cytotox	TROY NFkB inh	CF NFkB block
Cc1nn(CCC#N)c2nc(-c3ccccc3)cc(C(F)(F)F)c12	-79	25	-87	-1	52*	9
COc1ccc(OC)c(NC(=O)CCn2cccc2)c1	-2	0	2	6	-1	7
CC(C)c1c(C(=O)N/N=C/c2ccc(OCc3ccccc3)cc2)nnn1-c1nonc1N	-14	-34	-49	-34	-19	2
CCc1ccc2oc(-c3ccc(OC)cc3)cc(=Nc3cccc(C(=O)O)c3)c2c1	-164	85*	-240	-7	65*	-34
COc1cc(OC)c2c(-c3ccccc3)cc(=O)oc2c1C(CCN1CCCCC1)c1ccc2c(c1)OCO2 (configuration not stated)	1	-6	102*	-32	3	22
O=C(Nc1ccc(Cl)cc1Cl)NC1CCN(S(=O)(=O)c2ccc(F)cc2)CC1	-13	-16	38	-5	52*	14
CCc1cc(-c2n[nH]c(C)c2-c2nc3ccccc3s2)c(O)cc1OCC(=O)NN	18	-10	8	14	7	-28
COc1ccc(C2C(C#N)=C(N)Oc3cc(O)ccc32)cc1 (configuration not stated)	-4	-6	12	-6	9	15
CCN(Cc1ccccc1)S(=O)(=O)c1ccc(C(=O)N(CCCN(C)C)c2nc3cc(C)cc(C)c3s2)cc1	-1	-2	100*	-26	-33	40
COc1ccc(CCNC(=O)Nc2nc(C(N)CCc3ccccc3)cs2)cc1OC (configuration not stated)	1	10	28	1	5	0
COC(=O)c1nn(-c2ccc(-c3ccccc3)cc2)cc1O	-174	81*	-32	6	47	-8
CCOC(=O)c1sc(N2C(=O)C(O)=C(C(=O)c3ccc(C)o3)C2c2cccc([N+](=O)[O-])c2)nc1C (configuration not stated)	-21	-30	7	13	-20	28
CCOc1ccc(-n2c(C)c(C(=O)OC)c3cc(O)ccc32)cc1	18	29	15	0	35	24
COc1ccc(/C=N/Nc2cc(C)nc3c(C)cccc23)cc1	-14	-115	111*	-5	-71	-58
COCCn1cc(C(=O)NCCCOC(C)C)c2c3ccccc3n(C)c2c1=O	15	20	24	-2	0	1
O=C(Nc1cccc(S(=O)(=O)N2CCCC2)c1)c1ccco1	-8	11	18	4	10	4
Cc1ccc(NC2=Nc3ccccc3CC2)cc1	-29	72*	-34	-5	61*	-3
O=C(CCC(=O)Nc1cccc2ccccc12)N/N=C/c1ccco1	-1	-4	1	5	3	-2
Cc1ccc(Cn2c(C(C)Nc3nc(-c4ccc(F)cc4)cs3)nc3cc(Cl)c(Cl)cc32)cc1 (configuration not stated)	-30	52*	16	-10	45	20
COc1ccc(CC(N)c2csc(NC(=O)Nc3ccc(OC)cc3)n2)cc1 (configuration not stated)	-5	8	15	-6	14	-19
CN(CC(=O)Nc1ccccc1Cl)C(=O)c1ccc(Cl)c(S(=O)(=O)N2CCCCCC2)c1	13	5	9	11	14	6
CN(CCN1CCOCC1)C(=O)CC1C(=O)NCCN1Cc1ccccc1F (configuration not stated)	12	3	7	23	-3	10
CCC1CCc2c(sc3nc(SCC(=O)NCc4ccco4)n(-c4ccccc4)c(=O)c23)C1 (configuration not stated)	5	-16	1	-13	8	2
O=[N+]([O-])c1ccc(O)c(/C=N/NC(=S)Nc2ccc(Cl)cc2Cl)c1	-78	71*	12	-7	33	10
O=c1cc(N=Nc2ccc(Cl)cc2)[nH]c(=O)[nH]1	14	58*	111*	-7	25	68*
SMILES	HIF-2a block	TWEAK-Fn14 inh	Peg3 prom inh	KKLEB cytotox	TROY NFkB inh	CF NFkB block
CCc1ccc(Nc2n[n+](-c3ccccc3)c(-c3ccc(N(CC)CC)cc3)s2)cc1	-123	43	84*	1	30	33
COc1c(S(=O)(=O)N2CCCCC2)ccc2c(S(=O)(=O)N3CCCCC3)cccc12	9	64*	39	7	43	11
COc1cccc(/C=C2\SC(=S)N(CCCC(=O)N3CCCCC3CCO)C2=O)c1 (configuration not stated)	69*	32	64*	-4	10	7
COc1ccc(-c2ccc(CN3C(C)C(=O)N(Cc4cn(CC5CCCCC5)nn4)CCS3(=O)=O)cc2)cc1 (configuration not stated)	-22	49	-11	-14	13	24
CCOC(=O)C1=C(C)NC(=O)NC1c1ccc(-c2ccccc2F)o1 (configuration not stated)	4	16	20	1	54*	3
CCn1c(SCC(=O)N2CCN(c3ccccc3)CC2)nnc1-c1cc2cc(Cl)ccc2o1	6	47	3	8	59*	5
O=C(CCn1ccnc1)Nc1nc2ccccc2[nH]1	-2	-8	11	2	-3	-13
CCOC(=O)c1[nH]c2ccc(OC)cc2c1NC(=O)CN1CCc2ccccc2C1	7	44	55*	-16	35	20
O=C1CC(N(CCc2ccccc2)C(=S)Nc2ccccc2)C(=O)N1c1ccc(Br)cc1 (configuration not stated)	-30	79*	54*	-8	47	11
S=C(NCCC(c1ccccc1)c1ccccc1)Nc1ccc(Cl)cc1	-35	62*	55*	-2	45	7
O=C(N/N=C/c1cccc(O)c1)c1ccc2c(c1)OCCO2	-26	69*	-107	-16	15	-10
COc1ccccc1C(=O)C1CCCN(C(=O)c2ccco2)C1 (configuration not stated)	-9	-18	8	0	4	6
S=C(Nc1ccc(Cl)c(Cl)c1)NC1CCN(Cc2ccccc2)CC1	21	32	93*	-15	37	11
Cc1ccc(NC(NC(=O)Cc2ccccc2)C(Cl)(Cl)Cl)cc1 (configuration not stated)	21	13	24	-7	-2	10
O=C(CN1CCCC1c1ccc2c(c1)OCCO2)NC(=O)Nc1ccccc1 (configuration not stated)	-29	68*	-29	-20	60*	11
